Screening data: PubChem BioAssay, National Center for Advancing Translational Sciences (NCATS)
S2 tox: viability counter-screen for ATXN expression inhibitors. AID 651635. Potency, µM (doses to about 56.7 µM), most hits filed as cytotoxic. S2 cells (HEK-293 line with an ATXN2-luciferase reporter) viability, CellTiter-Fluor protease fluorescence, 24 h. hit rate 0.49% among 400,000; note: nearly all actives have a fitted effect of over 40% in size
KB-3-1 cytotox: KB-3-1 parental cell cytotoxicity; KB-3-1 viability, CellTiter-Glo ATP luminescence, 72 h; Potency, µM (top dose mostly 46.1 µM), most hits filed as cytotoxic; hit rate 1.4% among 400,000; AID 1347075; note: % is set by controls: 0 for no effect and ±100 for the full control effect; nearly all actives have a fitted effect of over 60% in size
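Multi-concentration cytotoxicity screen in KB-3-1 cells grown in DMEM lacking phenol red with 10% FBS. After 72 h at 37 °C with compound, ATP-dependent luminescence was recorded.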
HT1080NT lethal: kills 2HG-producing HT-1080-NT fibrosarcoma cells. Potency, µM (doses to about 46.1 µM), without a hit: at the highest dose activity, negative = less viability, actives largely listed as cytotoxic. HT-1080-NT fibrosarcoma viability, CellTiter-Glo ATP luminescence, 48 h. hit rate 1.6% among 360,000;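 note: NT is the 2HG producing partner of a matched IDH1 knockdown line; 0% = DMSO-treated cells and -100% = media-only wells without cells; nearly all actives have a fitted effect of over 55% in size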
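A 48-hour cytotoxicity screen used HT-1080-NT cells plated 2 hours before compound delivery. ATP-based CellTiter-Glo luminescence measured viability, normalized to DMSO and no-cell controls.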
HT1080 IDH1KD tx: HT-1080 IDH1 knockdown cell toxicity (counter line) | AID 686971 | Potency, µM (titrated, usually from 46.1 µM), for the others: at the highest dose activity, negative = toxicity, hits mostly cytotoxic | hit rate 2% among 360,000 | HT-1080 IDH1 knockdown viability, ATP luminescence, 48 h;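 note: 0% = DMSO wells and -100% = cell-free medium wells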
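Luminescent ATP read-out (CellTiter-Glo, 10 min at room temperature) after 48 h compound exposure at 37 °C gave viability of IDH1-knockdown HT-1080 cells. Activity was normalised to DMSO and cell-free wells, then fitted as concentration-response curves.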
KB-V1 MDR tox: kills drug-selected multidrug resistant KB-V1 cells; AID 1347076; KB-V1 MDR cells viability, CellTiter-Glo, 72 h; hit rate 3.4% among 400,000; Potency, µM (doses to about 46.1 µM), actives largely listed as cytotoxic; note: % is set by controls: 0 for no effect and ±100 for the full control effect; nearly all actives have a fitted effect of over 60% in size
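Readout: CellTiter-Glo luminescence, 10 min after addition. Cells: KB-V1 MDR subline, 72 h at 37 degrees C with compound. Analysis: corrected, normalized data fitted to concentration-effect curves.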
ATXN2 expr inh: inhibitors of ATXN2 expression; HEK-293 ATXN2-luciferase reporter, luminescence, 24 h; Potency, µM (series often up to 57 µM), inactives show at the top dose activity change, negative = inhibition, actives largely listed as inhibitors; hit rate 0.72% among 360,000; note: % is set by controls: 0 for no effect and ±100 for the full control effect; nearly all actives have a fitted effect of over 55% in size
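qHTS (up to 57 uM final) was run with 24 h compound exposure of reporter cells at 37 °C. Each well was multiplexed: SteadyGlo luminescence measured ATXN2-luciferase expression after a fluorogenic Gly-Phe-AFC viability readout (25 uM final).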
Numbers without * were called inactive; i = inactive; ? = inconclusive; / = no result given; [ ] = dose if it differs, or a comment. A selection: hits, their analogues and other compounds. The true share with any hit is near 6.2%. Calls come from the whole dose curve; as a rule, active = well fitted curve in the direction sought with a large enough effect; inconclusive = small, poorly fitted or top-dose-only effect, or another doubt; inactive = no such curve, though single readings can be large; an effect the other way counts as inactive or inconclusive. Potency is the fitted concentration of half-maximal effect.

SMILES	S2 tox	KB-3-1 cytotox	HT1080NT lethal	HT1080 IDH1KD tx	KB-V1 MDR tox	ATXN2 expr inh
Oc1ccc(C2=NNC(=NCc3ccc4c(c3)OCO4)SC2)c(O)c1	i	2.59µM*	20.6µM*	?	7.31µM*	11.2%
S=C(NCc1ccco1)Nc1ccc(Br)cc1Cl	i	?	-24.7%	-20.7%	i	56.2%
CCOc1ccc(S(=O)(=O)Nc2ccc3oc(C)c(C(=O)OC(C)C)c3c2)cc1	?	?	/	/	13µM*	-24.6%
CCOc1cc(C(=O)Nc2cnccn2)cc(OCC)c1OCC	?	i	?	10µM*	?	-12.0%
COc1ccc(OC)c(CNC(=O)C2CCN(S(=O)(=O)c3ccc4[nH]c(=O)oc4c3)CC2)c1	i	i	/	/	i	11.9%
CCOc1cc(C(=O)NCc2ccncc2)cc(OCC)c1OCC	i	i	10.3%	3.5%	7.31µM*	0.5%
N/C(=N\O)c1cn(Cc2ccccc2Cl)c2ccccc12	i	i	?	-27.3%	i	-9.1%
COc1cccc(CNC(=O)c2c(OC)cc(=O)n3c2CCN(C(=O)c2cc(F)cc(F)c2)CC3)c1	i	/	/	/	/	/
COc1ccc(Cn2cc(CN3CCc4onc(-c5ccc(Br)cc5)c4C3=O)nn2)cc1	/	?	?	?	20.6µM*	/
O=C(N/N=C/c1cc(Cl)ccc1O)c1ccc(Br)cc1	i	?	9.2µM*	5.8µM*	?	4.47µM*
CC(=O)c1ccc(-c2cnc3c(NC=O)cc(-c4cnn(C)c4)cn23)cc1	i	?	?	?	?	-4.8%
CCOC(=O)N1CCN(c2ncnc3c2[nH]c2ccc(OC)cc23)CC1	i	i	-8.5%	-20.2%	14.6µM*	?
O=C1NC(Cc2ccc(O)cc2)c2nc3cc(F)c(F)cc3c(=O)n2-c2cc3ccccc3cc21 (centres undefined)	/	?	?	18.4µM*	i	?
COc1cc2c(cc1OC)C(C)N(C(=O)c1c(-c3ccccc3)noc1C)CC2 (centres undefined)	i	?	?	23.1µM*	20.6µM*	/
O=C(c1ccc([N+](=O)[O-])cc1)N1CCc2ccccc2C1	i	i	?	14.2%	i	14.1%
CN(c1ccccc1)S(=O)(=O)c1ccc(NC(=O)c2nc(S(C)(=O)=O)ncc2Cl)cc1	15.8µM*	?	?	11.6µM*	?	14.1µM*
COc1ccccc1CNc1nc(NCCOc2ccccc2)c2sccc2n1	?	?	?	?	20.6µM*	?
O=C(COc1ccc(Cl)cc1Cl)N1CCCCCC1	i	i	0.5%	-4.7%	20.6µM*	22.4%
Cc1ccc(NC(=O)c2c(C)noc2-c2snnc2C)cc1	?	?	-26.1%	?	?	-13.7%
C[C@@H](Cc1cc2c(c(C(N)=O)c1)N(CCCO)CC2)NCCOc1ccccc1OCC(F)(F)F	/	/	/	/	/	-13.3%
O=C(NC(c1ccc(F)cc1)c1ccc2ccccc2n1)C1CCN(CCOc2ccc(Cl)cc2Cl)CC1 (centres undefined)	/	?	?	11.6µM*	?	?
Oc1ccccc1C=NNc1nc2ccccc2s1	i	?	18.4µM*	8.2µM*	i	8.5%
COc1cc(C)nc(NCc2ccccc2)n1	i	i	0.0%	-10.5%	i	?
Cn1c(SCC(=O)Nc2ccc(Cl)cc2F)nnc1-c1ccco1	i	i	18.7%	27.5%	?	-7.2%
C[C@]12CC[C@H](O)CC1=CC[C@@H]1[C@H]2CC[C@]2(C)C(c3cccnc3)=CC[C@H]12	/	/	/	/	/	-6.8%[25.6 µM]
SMILES	S2 tox	KB-3-1 cytotox	HT1080NT lethal	HT1080 IDH1KD tx	KB-V1 MDR tox	ATXN2 expr inh
CC(C)[C@@H](C(=O)NCC1CCCO1)N1C(=O)N2CCc3c([nH]c4ccccc34)[C@@]2(C)C1=O (some centres undefined)	i	i	12.4%	5.5%	?	7.3%
Cc1ccc[n+](CC(=O)/C=C2\N(C)c3ccccc3C2(C)C)c1	i	7.31µM*	-18.3%	?	?	-23.1%
Cc1occc1C(=O)N/N=C/c1c(O)ccc2ccccc12	i	6.51µM*	?	6.51µM*	?	?
CCS(=O)(=O)c1cccc(-c2cc(C(=O)NC3CCN(C)CC3)c(C)c3[nH]c4ncc(C)cc4c23)c1	/	/	/	/	/	1.93µM*
Cc1ccccc1C1C=C(c2ccc(Cl)cc2)Nc2nnnn21 (centres undefined)	i	i	/	/	i	12.8%
CCCc1nc2ccc(C)cn2c1Cc1ccccc1OC	/	i	?	18.4µM*	?	?
CCn1c2ccccc2c2cc(/C=N/n3cnnc3)ccc21	i	i	?	-18.2%	i	?
Cn1c(CSc2nnc(SCc3ccccc3)s2)nc2ccccc21	i	i	8.1%	-2.1%	16.4µM*	0.7%
O=P(COc1ccccc1)(c1ccccc1)c1ccccc1	i	i	-4.4%	3.3%	14.6µM*	5.6%
Cc1cc2c(c(-c3cnccn3)c1)OC(CNC(=O)c1cc(Cl)ccc1F)C2 (centres undefined)	i	/	/	/	/	/
O=c1nccc(NCc2ccco2)[nH]1	i	?	-0.4%	18.3%	i	-4.9%
O=C(/C=C/c1ccccc1)c1ccccc1	i	i	16.4µM*	20.6µM*	?	18.5%
O=C(Nc1cc(Cl)ccc1Cl)c1ccc2c(c1)N(Cc1cccc(Cl)c1)C(=O)c1ccccc1S2=O (centres undefined)	i	i	/	/	i	-12.3%
O=C(N/N=C/c1cccc([N+](=O)[O-])c1)c1ccc(COc2ccccc2-c2ccccc2)cc1	i	?	4.4%	-1.6%	16.4µM*	1.7%
CC(C)Nc1nc(NCc2ccccc2)c2sccc2n1	?	?	23.1µM*	?	?	?
